Test results taken from PubChem BioAssay (NCATS).
Records with an inconclusive call do not appear. A call without a number means that no potency is given here. Activity calls are given as the source filed them. The call rests on the fitted dose curve; in most records, active means well fitted inhibition curve with a large enough effect; inconclusive means small, poorly fitted or top-dose-only effect; inactive means no such curve, though single readings can be large or run the other way.

Tests used:
[1] = tested on: Zika virus NS2B-NS3 protease (unlinked complex); experiment: Primary screen GU Rhodamine qHTS for Zika virus inhibitors: Unlinked NS2B-NS3 protease assay (AID 1347159); further: nearly all actives have a fitted effect of over 60% in size
Method in brief: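 Noncovalent NS2B hydrophilic domain–NS3 protease domain complex (25 nM) preincubated 15 min at room temperature with compounds (up to 114 microM) in 10 mM Tris-HCl pH 8.0, 0.01% Tween 20; 1.5 microM Rhodamine110 substrate added, fluorescence change over 15 min fitted to Hill equation.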

[2] = tested on: Zika virus NS2B-NS3 protease (linked construct); experiment: Primary screen NINDS Rhodamine qHTS for Zika virus inhibitors (AID 1347160); further: nearly all actives have a fitted effect of over 55% in size
Method in brief: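 Purified linked NS2B-NS3 protease (NS2B hydrophilic domain joined to NS3 protease by flexible linker), 25 nM in 10 mM Tris-HCl pH 8.0, 0.01% Tween 20. Compounds titrated, 15 min preincubation at room temperature; 1.5 microM Rhodamine110 substrate, FITC fluorescence change over 15 min.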

Structure (SMILES)	Potency [1]	Potency [2]
COc1cc(/C=C/C(=O)O[C@@H]2C[C@@](O)(C(=O)O)C[C@@H](O)[C@@H]2O)ccc1O	inactive	inactive
CCc1cccc2c3c([nH]c12)[C@@](CC)(CC(=O)O)OCC3	inactive	inactive
CC1OC(OC2CCC3(C)C(CCC4(C)C3C=CC35OCC6(CCC(C)(C)CC63)CCC45C)C2(C)CO)C(OC2OC(CO)C(O)C(O)C2O)C(O)C1OC1OC(CO)C(O)C(O)C1O (configuration not stated)	inactive	inactive
NC[C@H]1CCC[C@@H](CNC(=O)[C@@H](Cc2c[nH]c3ccccc23)NC(=O)N2CCC3(C=Cc4ccccc43)CC2)C1	inactive	inactive
CC1=C2C[C@@]3(C)C(CCC[C@@H]3C)C(O)C2(O)OC1=O (some centres not stated)	inactive	inactive
COc1ccc(O[C@@H]2O[C@H](CO)[C@@H](O)[C@H](O)[C@H]2O)cc1OC	inactive	inactive
Cc1occc1C(=O)n1ccnc1	inactive	inactive
C=CC(C)(C)C12Nc3c(ccc4c3OC(C)(C)C=C4)C1(O)CC1C(=O)N3CCCC3C(=O)N12 (configuration not stated)	inactive	inactive
CC1CCC2(NC1)OC1C(O)C3C4CCC5CC(O[C@@H]6O[C@H](CO)[C@@H](O)[C@H](O)[C@H]6O[C@@H]6O[C@@H](C)[C@H](O)[C@@H](O)[C@H]6O)CCC5(C)C4CCC3(C)C1C2C (some centres not stated)	inactive	inactive
C/C=C1/[C@H](O[C@@H]2O[C@H](CO)[C@@H](O)[C@H](O)[C@H]2O)OC=C(C(=O)OC)[C@H]1CC(=O)OCCc1ccc(O)c(O)c1	inactive	inactive
C/C=C(/C)C(=O)O[C@H]1C[C@]2(C)O[C@@H]2[C@@H](OC(C)=O)[C@@]2(C)CC[C@@](O)(C(C)C)[C@H]12	inactive	inactive
